Results filed as inconclusive are left out. Active and inactive are the calls of the source. Unless noted, calls come from the whole dose curve.
What was measured:
[1] = Nuclear factor erythroid 2-related factor 2/antioxidant responsive element (Nrf2/ARE) small molecule agonists: qHTS cell viability counter screen in human keratinocytes (AID 1919968; active = well fitted curve in the direction sought with a large enough effect in the repeat runs; an effect the other way counts as inactive or inconclusive; note: nearly all actives have a fitted effect of over 55% in size; note: potency is the fitted concentration of half-maximal effect)
Method in brief: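 CellTiter-Fluor fluorescence, read 1 h after reagent, gave viability in the same wells as the ARE-luciferase assay. KeratinoSens cells (1,500/well) had 23 h compound exposure at 37 C/5% CO2 following 5 h plating.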

[2] = Nuclear factor erythroid 2-related factor 2/antioxidant responsive element (Nrf2/ARE) small molecule agonists: luciferase reporter gene qHTS assay in human keratinocytes (AID 1919969); note: nearly all actives have a fitted effect of over 35% in size
[3] = target: KiSS-1 receptor (Homo sapiens) (UniProt Q969F8); test: Human kisspeptin (KISS1R) small molecule agonists, calcium flux assay in KISS1R-HEK293 cells (AID 1920064; active = well fitted curve in the direction sought with a large enough effect in the repeat runs; an effect the other way counts as inactive or inconclusive)
Method in brief: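 Agonist mode: intracellular calcium rise tracked at 1 s intervals over 3 min (480/540 nm) immediately after compound addition to dye-loaded KISS1R-HEK293 stable cells. Each compound tested at 15 concentrations in triplicate.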

[4] = G protein-coupled receptor (GPCR) small molecule agonists, calcium flux assay: HEK293 wild type cell line counter screen (AID 1920065)
Method in brief: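 Calcium flux counter screen: compound added in agonist mode at 15 concentrations in triplicate to dye-loaded parental HEK293 cells. Fluorescence (480/540) read kinetically for 3 min; ATP served as positive control.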

[5] = p53 small molecule agonists, cell-based qHTS assay with rat liver microsomes (AID 1963578)
Method in brief: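 p53RE-bla cells were exposed to compounds together with rat liver microsomes (0.5 mg/mL final) and NADPH (0.5 mg/mL final) for 16 h at 37 C, then read by LiveBLAzer beta-lactamase fluorescence after 2 h at room temperature.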

[6] = p53 small molecule agonists, cell-based qHTS assay with human liver microsomes: qHTS cell viability counter screen (AID 1963579); note: nearly all actives have a fitted effect of over 45% in size; note: potency is the fitted concentration of half-maximal effect
Method in brief: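 p53RE-bla cells (4,000/well) were pre-incubated 5 h at 37 C, then given compounds in DMSO plus human liver microsomes (0.5 mg/mL final) and NADPH (0.5 mg/mL final) for 16 h at 37 C. Viability was read by CellTiter-Glo luminescence.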

[7] = p53 small molecule agonists, cell-based qHTS assay with rat liver microsomes: qHTS cell viability counter screen (AID 1963580); note: nearly all actives have a fitted effect of over 45% in size
Method in brief: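 After the beta-lactamase ratio was read, CellTiter-Glo was added to the same wells and luminescence measured at 30 min; cells had been treated 16 h at 37 C with compounds, rat liver microsomes and NADPH (0.5 mg/mL final each).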

[8] = target: 5-hydroxytryptamine receptor 2A (Homo sapiens) (UniProt P28223); test: 5-hydroxytryptamine receptor 2A (HTR2A) small molecule antagonists, cell-based qHTS assay (AID 1963586); note: nearly all actives have a fitted effect of over 45% in size
Method in brief: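 CHO cells stably expressing human HTR2A were plated for 18 h at 37 C, then loaded with calcium dye for 1 h. Compounds were preincubated 5 min at room temperature before DOI (4 nM solution) was added. Kinetic fluorescence was read for 3 min.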

[9] = target: 5-hydroxytryptamine receptor 2A (Homo sapiens) (UniProt P28223); test: 5-hydroxytryptamine receptor 2A (HTR2A) small molecule agonists, cell-based qHTS assay (AID 1963587); note: nearly all actives have a fitted effect of over 30% in size
Method in brief: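 CHO cells stably expressing human HTR2A, plated 18 h, loaded with calcium dye 1 h at 37 C. Agonist mode: compounds added and intracellular calcium fluorescence recorded kinetically for 2 min at 1 sec intervals.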

[10] = target: Muscarinic acetylcholine receptor M1 (Homo sapiens) (UniProt P11229); test: Cholinergic receptor muscarinic 1 (CHRM1) small molecule antagonists, cell-based qHTS assay (AID 1963588); note: nearly all actives have a fitted effect of over 40% in size
Method in brief: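 Compounds were tested at 15 concentrations in three independent runs. Dye-loaded CHRM1-CHO cells were exposed 5 min at room temperature before stimulation by acetylcholine added at 50nM. Intracellular calcium was read kinetically on FDSS for 3 min.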

[11] = target: Muscarinic acetylcholine receptor M1 (Homo sapiens) (UniProt P11229); test: Cholinergic receptor muscarinic 1 (CHRM1) small molecule agonists, cell-based qHTS assay (AID 1963589); note: nearly all actives have a fitted effect of over 35% in size
Method in brief: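 Agonist-mode calcium-flux screen: compounds at 15 concentrations, three independent runs, were pin-transferred onto dye-loaded human CHRM1-CHO cells. Fluorescence was then recorded kinetically every second over minutes.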

[12] = cAMP Responsive Elements (CRE) small molecule agonists, cell-based qHTS assay (AID 1963590)
Method in brief: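 Agonist mode: compound added to CRE-bla HEK 293T cells (2,000/well, 18 h after plating) for 3 h at 37 C/5% CO2. Reporter activity detected via FRET beta-lactamase substrate, 2 h room-temperature loading.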

[13] = cAMP Responsive Elements (CRE) small molecule antagonists, cell-based qHTS assay (AID 1963591; active = well fitted inhibition curve with a large enough effect in the signal ratio in the repeat runs, not every such curve was filed as active; the % refers to the signal ratio)
Method in brief: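 Antagonist mode: compounds are added alongside the adenylyl cyclase activator NKH477 (0.25 uM final) to CRE-bla HEK293T cells for 3 h. LiveBLAzer FRET substrate, 2 h at room temperature, reports bla expression.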

[14] = target: Beta-2 adrenergic receptor (Homo sapiens) (UniProt P07550); test: Adrenergic beta2 receptor (ADRB2) small molecule antagonists, cell-based qHTS assay (AID 1963592); note: series mostly up to about 92 µM; nearly all actives have a fitted effect of over 50% in size
Method in brief: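 Assay format: CHO-ADRB2 cells, 18-20hr seeding at 37C/5% CO2, then compound plus 1nM isoproterenol agonist mix for 0.5hr RT. Homogeneous time-resolved fluorescence cAMP detection after 1hr, expressed as 665/615 nm ratio.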

[15] = target: D(2) dopamine receptor (Homo sapiens) (UniProt P14416); test: Dopamine D2 receptor (DRD2) small molecule agonists, cell-based qHTS assay (AID 1963594); note: nearly all actives have a fitted effect of over 35% in size
Method in brief: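 HEK293 cells stably expressing human DRD2, pre-treated with PDE inhibitor Ro20-1724 (0.1 mM final) and compound 10 min at room temperature, then stimulated with NKH477 (200nM […]) for 30 min. cAMP read by HTRF (665/620 nm).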

[16] = target: D(2) dopamine receptor (Homo sapiens) (UniProt P14416); test: Dopamine D2 receptor (DRD2) small molecule antagonists, cell-based qHTS assay (AID 1963595; active = well fitted inhibition curve with a large enough effect in the signal ratio in the repeat runs, with a control signal flat; the % refers to the signal ratio)
Method in brief: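 HTRF cAMP read-out at 665 and 620 nm emission (340 nm excitation). Antagonist mode: compounds were tested against 12 nM quinpirole in DRD2-HEK293 cells, with 200 nM NKH477 raising cAMP and 0.1 mM Ro20-1724 blocking its breakdown.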

[17] = p53 small molecule agonists, cell-based qHTS assay with human liver microsomes (AID 1963577)
Method in brief: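 p53RE-bla reporter cells were pre-incubated 5 h at 37 C, then treated with compounds plus human liver microsomes (0.5 mg/mL final) and NADPH (0.5 mg/mL final) for 16 h at 37 C. Beta-lactamase activity was read by LiveBLAzer fluorescence after 2 h at room temperature.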

[18] = p53 small molecule agonists, cell-based qHTS assay (AID 1963582; active = well fitted activation curve with a large enough effect in the signal ratio in the repeat runs, not every such curve was filed as active; the % refers to the signal ratio)
Method in brief: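 Read-out is beta-lactamase FRET fluorescence after 2 h at room temperature with LiveBLAzer B/G substrate. p53 response element-bla cells were treated 16 h at 37 C with compounds in DMSO, added 5 h after seeding.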

[19] = target: Beta-2 adrenergic receptor (Homo sapiens) (UniProt P07550); test: Adrenergic beta2 receptor (ADRB2) small molecule agonists, cell-based qHTS assay (AID 1963593);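 note: CHO cells stably overexpressing human ADRB2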
Method in brief: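 CHO cells stably over-expressing ADRB2 were plated overnight at 37C, then dosed with compounds plus a stimulation mix containing 100uM IBMX and 25uM Ro-20-1724 for 0.5hr at room temperature. cAMP was measured by HTRF competition, 1hr.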

[20] = p53 small molecule agonists, cell-based qHTS assay: qHTS cell viability counter screen (AID 1963581); note: nearly all actives have a fitted effect of over 45% in size
Method in brief: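 Counter screen read by CellTiter-Glo luminescence (ATP content, 30 min at room temperature), run in the same wells as the beta-lactamase reporter read. HCT-116 p53RE-bla cells saw compounds for 16 h at 37 C.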

Measured: Potency

D(2) dopamine receptor (Homo sapiens), sequence (P14416 whole entry, looked up): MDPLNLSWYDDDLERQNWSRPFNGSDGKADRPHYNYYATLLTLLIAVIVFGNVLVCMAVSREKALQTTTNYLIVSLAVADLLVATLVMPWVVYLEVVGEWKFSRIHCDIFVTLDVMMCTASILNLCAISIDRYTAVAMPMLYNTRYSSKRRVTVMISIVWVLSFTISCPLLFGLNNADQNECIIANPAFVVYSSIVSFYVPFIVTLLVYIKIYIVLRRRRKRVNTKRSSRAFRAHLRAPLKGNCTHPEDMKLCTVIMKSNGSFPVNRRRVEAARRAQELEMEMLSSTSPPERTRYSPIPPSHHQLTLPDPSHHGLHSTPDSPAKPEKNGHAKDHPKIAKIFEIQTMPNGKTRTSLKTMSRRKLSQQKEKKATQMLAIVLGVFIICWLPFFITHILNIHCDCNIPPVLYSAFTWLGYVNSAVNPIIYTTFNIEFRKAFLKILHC
5-hydroxytryptamine receptor 2A (Homo sapiens), sequence (P28223 whole entry, looked up): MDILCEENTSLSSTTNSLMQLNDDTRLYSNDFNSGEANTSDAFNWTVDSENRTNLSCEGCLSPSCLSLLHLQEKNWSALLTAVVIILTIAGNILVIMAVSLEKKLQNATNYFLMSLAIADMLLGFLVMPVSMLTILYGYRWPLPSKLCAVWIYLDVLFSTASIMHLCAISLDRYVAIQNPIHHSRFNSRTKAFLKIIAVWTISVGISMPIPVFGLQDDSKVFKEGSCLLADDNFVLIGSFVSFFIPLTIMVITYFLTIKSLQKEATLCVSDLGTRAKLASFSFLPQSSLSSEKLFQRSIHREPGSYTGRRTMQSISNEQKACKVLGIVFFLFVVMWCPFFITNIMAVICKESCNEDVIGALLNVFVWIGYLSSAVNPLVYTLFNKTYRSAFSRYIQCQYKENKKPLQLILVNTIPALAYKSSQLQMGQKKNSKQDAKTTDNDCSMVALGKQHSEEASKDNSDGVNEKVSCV
Muscarinic acetylcholine receptor M1 (Homo sapiens), sequence (P11229 whole entry, looked up): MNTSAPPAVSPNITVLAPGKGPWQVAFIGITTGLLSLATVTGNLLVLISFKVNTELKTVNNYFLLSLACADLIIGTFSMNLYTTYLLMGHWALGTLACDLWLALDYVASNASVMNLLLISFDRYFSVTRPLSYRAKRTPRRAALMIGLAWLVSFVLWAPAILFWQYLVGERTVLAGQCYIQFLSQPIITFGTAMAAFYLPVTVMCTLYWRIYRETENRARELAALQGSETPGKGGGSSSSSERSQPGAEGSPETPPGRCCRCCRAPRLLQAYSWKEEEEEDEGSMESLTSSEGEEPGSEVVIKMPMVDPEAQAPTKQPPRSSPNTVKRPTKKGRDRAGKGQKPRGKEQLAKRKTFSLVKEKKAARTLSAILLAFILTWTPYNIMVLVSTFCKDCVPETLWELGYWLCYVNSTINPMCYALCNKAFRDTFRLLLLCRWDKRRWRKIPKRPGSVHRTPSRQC
KiSS-1 receptor (Homo sapiens), sequence (Q969F8 whole entry, looked up): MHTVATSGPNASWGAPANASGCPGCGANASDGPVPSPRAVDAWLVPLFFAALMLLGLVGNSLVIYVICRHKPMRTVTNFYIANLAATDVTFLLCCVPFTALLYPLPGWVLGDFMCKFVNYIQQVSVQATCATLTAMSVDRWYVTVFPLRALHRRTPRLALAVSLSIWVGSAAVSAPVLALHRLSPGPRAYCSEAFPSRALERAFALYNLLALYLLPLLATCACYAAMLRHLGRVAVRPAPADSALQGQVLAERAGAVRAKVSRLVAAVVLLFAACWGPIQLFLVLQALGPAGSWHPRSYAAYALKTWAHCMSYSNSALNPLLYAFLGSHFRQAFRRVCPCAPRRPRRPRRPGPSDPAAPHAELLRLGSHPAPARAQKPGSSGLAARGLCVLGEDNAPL
Beta-2 adrenergic receptor (Homo sapiens), sequence (P07550 whole entry, looked up): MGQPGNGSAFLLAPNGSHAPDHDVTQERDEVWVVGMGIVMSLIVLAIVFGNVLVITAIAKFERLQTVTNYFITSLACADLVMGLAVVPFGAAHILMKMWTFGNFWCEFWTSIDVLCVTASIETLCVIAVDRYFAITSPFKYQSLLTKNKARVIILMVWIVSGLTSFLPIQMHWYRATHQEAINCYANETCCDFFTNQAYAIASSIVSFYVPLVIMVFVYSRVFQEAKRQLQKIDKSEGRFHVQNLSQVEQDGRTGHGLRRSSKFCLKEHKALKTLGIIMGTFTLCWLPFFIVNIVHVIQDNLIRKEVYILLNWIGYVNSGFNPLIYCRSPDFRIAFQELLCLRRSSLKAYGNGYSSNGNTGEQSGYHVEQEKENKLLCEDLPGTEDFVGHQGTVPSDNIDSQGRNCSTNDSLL

COC(C)(C)CCCC(C)CC=O (centres undefined)
inactive: [1] | [2] | [3] | [4] | [5] | [6] | [7] | [8] | [9] | [10] | [11] | [12] | [13] | [14] | [15] | [16]

NC12CC3CC(CC(C3)C1)C2
inactive: [1] | [2] | [3] | [4] | [17] | [5] | [6] | [7] | [18] | [12] | [13] | [14] | [19] | [15] | [16]

CC(C)OC(=O)C(C)N(C(=O)c1ccccc1)c1ccc(F)c(Cl)c1 (centres undefined)
inactive: [1] | [2] | [3] | [4] | [5] | [6] | [7] | [20] | [18] | [8] | [9] | [10] | [11] | [14] | [15]

CCCCCCCCCCCCCCC1CO1 (centres undefined)
inactive: [1] | [2] | [3] | [17] | [5] | [6] | [7] | [20] | [8] | [9] | [10] | [11] | [13] | [14] | [19] | [15] | [16]

CCCC(=O)OC(=O)CCC
inactive: [1] | [2] | [3] | [17] | [5] | [6] | [20] | [18] | [8] | [10] | [11] | [13] | [14] | [19] | [15] | [16]

CC1=C2[C@H](/C=C(\C)C(=O)O)CC[C@@H](C)[C@H]2CC1
active: [1] 44.9 µM | [6] 29.9 µM
inactive: [2] | [3] | [4] | [17] | [5] | [7] | [8] | [9] | [11] | [15] | [16]

CC(C)(C)c1cc(C=O)cc(C(C)(C)C)c1O
inactive: [1] | [2] | [3] | [4] | [5] | [6] | [7] | [20] | [18] | [8] | [9] | [11] | [12] | [13] | [14] | [15] | [16]

CCCCCCCCCCCCCCCC(=O)OC[C@H](O)[C@H]1OC(=O)C(O)=C1O
inactive: [1] | [2] | [3] | [4] | [5] | [6] | [8] | [9] | [10] | [11] | [12] | [13] | [14] | [15] | [16]
